Laboratory results: PubChem BioAssay
“And” between values parts separate entries of the source, which are not always exact repeats. Equal values may be shown once. Some compounds were tested as several samples or in several runs, with calls that do not always agree. The source made the active and inactive calls.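 Rule for the calls, unless noted: active = normalized viability below 100% at a tested concentration; inactive = the rest.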

Columns and labels:
[1] = Wnt pathway potentiators raising nuclear beta-catenin – imaging, WNT3A-conditioned medium, mouse C2C12, NPC library, primary screen (AID 1117326; in the data active = nuclear beta-catenin stimulation mostly above about 4.2%, no sharp cut-off; inactive = mostly below about 10%); details: stronger effect = higher value
[2] = stimulators of insulin release from INS-1E, primary screen, cell-based, 5 mM glucose, NPC library (AID 1117329;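 active = compound raises insulin release from rat beta cells at 5 mM glucose, no numeric limit stated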); details: rat INS-1E insulin secretion, at 10 µM, stronger effect = higher value
[3] = growth inhibition of GSK3B-pretreated HCT116 cells – cell-based, CellTiter-Glo, 0.2 to 20 µM (AID 1117336;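 active = compounds lowering colon cancer cell viability after pretreatment blocking the GSK3B kinase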); details: HCT116 viability after GSK3B inhibitor, at 20 µM, stronger effect = higher value
[4] = inhibition of endothelial tube formation, primary screen, imaging, VEGF stimulated, CD31 staining, tube area, NPC library (AID 1117340;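 active = compound that reduces growth-factor-driven endothelial tube area in a mixed cell culture, no cutoff stated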); details: VEGF-stimulated ADSC/ECFC co-culture, at 10 µM, stronger effect = higher value
[5] = GLP1 release stimulators, primary, NCI-H716, NPC library (AID 1117341;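 active = compound raises GLP1 secretion from the human gut endocrine cells, with no numeric limit stated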); details: NCI-H716 cells, at 10 µM, stronger effect = higher value
[6] = HCT116 colon cancer cell growth inhibition, primary screen, CellTiter-Glo luminescence, NPC library (AID 1117342;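 active = compounds that lower survival of HCT116 colon cancer cells in the luminescence readout, no numeric limit stated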); details: at 20 µM (top of the series)
[7] = reduced SW480 viability measured with CellTiter-Glo, NPC library, primary (AID 1117343;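 active = compounds that lower viability of the colon cancer cells in the luminescence readout, with no numeric limit stated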); details: CellTiter-Glo luminescence; at 20 µM (top of the series)
[8] = NPC library primary testing for decreased DLD-1 cell viability via CellTiter-Glo (AID 1117346;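 active = compounds that lower survival of DLD-1 colon cancer cells in the luminescence readout, no cutoff given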); details: DLD-1 viability, CellTiter-Glo luminescence; at 20 µM (top of the series)
[9] = target: 6-phosphogluconate dehydrogenase, decarboxylating (Homo sapiens) (UniProt P52209); assay: inhibition of human phosphogluconate dehydrogenase – biochemical, recombinant enzyme, NADPH absorbance, primary screen (AID 1159550;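 active = at least 20% inhibition of 6-phosphogluconate dehydrogenase activity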); details: recombinant 6PGD, NADPH absorbance 341 nm; at 10 µM; stronger effect = higher value
[10] = modulation of C. elegans fzo-1 (AID 1259413; call rule not given here;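 note: fzo-1 mutant C. elegans worms in liquid wells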); details: C. elegans fzo-1 modulator screen, mean read-out; stronger effect = higher value
[11] = EMT-state selective cytotoxicity in co-culture – imaging, PC-3E GFP, TEM4-18 mCherry, primary screen (AID 1345086;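 active = compounds killing one labelled cell type while sparing the other, by normalised counts and ratio limits, not self-fluorescent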;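 for all read-outs here: cells exposed to compound for 72 h before imaging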;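 for red/green cell ratio (normalised): normalised mesenchymal count divided by normalised epithelial count so high means epithelial killing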); details: PC-3E GFP / TEM4-18 mCherry co-culture, imaging cell counts, at 1 µM; for red/green cell ratio (normalised): actives lie on both sides, counts scaled to control wells, 1 = unselective
[12] = MELAS cybrid and Rieske KO viability enhancers – cell-based, MELAS cybrids, Rieske KO mouse fibroblasts, CellTiter-Glo, primary screen (AID 1508586;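 active = mean z-score across replicates of 1.96 or higher in either the MELAS or the Rieske mutant cell line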;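 note: z relative to plate mean and SD of compound and empty wells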); details: low glucose
[13] = drug combination growth inhibition, ovarian cancer – cell-based, oncology-focused library, rucaparib conditional, profiling panel (AID 1508598); details: patient-derived ovarian cancer cells, CellTiter-Glo viability, 144 h, stronger effect = lower value
[14] = target: NAD(+) hydrolase SARM1 (Homo sapiens) (UniProt Q6SZW1); assay: blocking NAD cleavage by SARM1 SAM-TIR – cell lysate, NAD-Glo luminescence (AID 1508614;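 active = compound whose remaining NAD level is above about 45 nM, limit read from the data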;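 note: higher remaining NAD means stronger inhibition of SARM1 NADase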); details: SAM-TIR HEK293T lysate NADase, at 1 µM, stronger effect = higher value
[15] = target: Mitogen-activated protein kinase 7 (Homo sapiens) (UniProt Q13164); assay: Gal4-ERK5 driven luciferase induction – cell-based, HTS, primary screen (AID 1508626;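 active = luciferase signal above three times the same-plate solvent-only control wells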;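 note: luciferase driven by Gal4-ERK5 fusion binding five Gal4 sites before minimal TATA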); details: HeLa Gal4-ERK5 transactivation, 18 h, at 5 µM, stronger effect = higher value
F380Y = assay: BK channel mutant inhibitors and activators – cell-based, U2OS BacMam, thallium flux, beta subunits, selectivity assay, profiling panel (AID 1259406;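 active = thallium flux through the channel raised or lowered by more than 3 SD from vehicle-only wells, actives on both sides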;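 note: initial slope of Thallos dye fluorescence rise after thallium is added; log ratio against the mean of 0.3% DMSO vehicle wells on the same plate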); details: U2OS BacMam BK variants, at 30 µM
F380Y/beta1 = assay: as above; details: U2OS BacMam BK variants, at 30 µM
F380Y/beta2Delta = assay: as above; details: U2OS BacMam BK variants, at 30 µM
F380Y/beta4 = assay: as above; details: U2OS BacMam BK variants, at 30 µM
[16] = target: Calcium-activated potassium channel subunit alpha-1 (Homo sapiens) + Leucine-rich repeat-containing protein 26 (Homo sapiens) (UniProt Q12791+Q2I0M4); assay: as above; details: U2OS BacMam BK variants, F380Y/Slo1WT/gamma1, at 30 µM
[17] = measured here: epithelial PC-3E GFP cell survival
[18] = measured here: mesenchymal TEM4-18 mCherry cell survival
[19] = MELAS cybrid survival, CellTiter-Glo 48 h, stronger effect = higher value
[20] = Rieske KO mouse fibroblast survival, CellTiter-Glo 72 h

Sequence of NAD(+) hydrolase SARM1 (Homo sapiens) (Q6SZW1 whole entry, looked up, the tested form may be a part): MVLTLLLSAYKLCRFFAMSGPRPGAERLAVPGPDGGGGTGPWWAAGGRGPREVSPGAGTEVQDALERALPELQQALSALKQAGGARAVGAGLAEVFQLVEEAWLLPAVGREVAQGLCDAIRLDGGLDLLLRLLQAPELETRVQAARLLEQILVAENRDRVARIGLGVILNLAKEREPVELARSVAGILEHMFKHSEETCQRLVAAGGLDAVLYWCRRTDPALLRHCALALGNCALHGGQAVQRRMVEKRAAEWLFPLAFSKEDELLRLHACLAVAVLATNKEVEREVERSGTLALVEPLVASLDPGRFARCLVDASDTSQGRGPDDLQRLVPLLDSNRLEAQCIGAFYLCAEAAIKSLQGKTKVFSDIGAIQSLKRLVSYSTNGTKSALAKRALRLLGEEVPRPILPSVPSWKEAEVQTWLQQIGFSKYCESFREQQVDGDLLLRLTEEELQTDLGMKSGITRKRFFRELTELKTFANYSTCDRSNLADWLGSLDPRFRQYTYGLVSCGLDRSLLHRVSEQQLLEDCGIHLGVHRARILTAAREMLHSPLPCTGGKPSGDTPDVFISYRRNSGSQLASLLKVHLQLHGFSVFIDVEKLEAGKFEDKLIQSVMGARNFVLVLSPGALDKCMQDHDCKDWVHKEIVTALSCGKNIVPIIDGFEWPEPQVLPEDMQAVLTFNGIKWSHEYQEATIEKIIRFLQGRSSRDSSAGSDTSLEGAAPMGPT
Sequence of Mitogen-activated protein kinase 7 (Homo sapiens) (Q13164 whole entry, looked up, the tested form may be a part): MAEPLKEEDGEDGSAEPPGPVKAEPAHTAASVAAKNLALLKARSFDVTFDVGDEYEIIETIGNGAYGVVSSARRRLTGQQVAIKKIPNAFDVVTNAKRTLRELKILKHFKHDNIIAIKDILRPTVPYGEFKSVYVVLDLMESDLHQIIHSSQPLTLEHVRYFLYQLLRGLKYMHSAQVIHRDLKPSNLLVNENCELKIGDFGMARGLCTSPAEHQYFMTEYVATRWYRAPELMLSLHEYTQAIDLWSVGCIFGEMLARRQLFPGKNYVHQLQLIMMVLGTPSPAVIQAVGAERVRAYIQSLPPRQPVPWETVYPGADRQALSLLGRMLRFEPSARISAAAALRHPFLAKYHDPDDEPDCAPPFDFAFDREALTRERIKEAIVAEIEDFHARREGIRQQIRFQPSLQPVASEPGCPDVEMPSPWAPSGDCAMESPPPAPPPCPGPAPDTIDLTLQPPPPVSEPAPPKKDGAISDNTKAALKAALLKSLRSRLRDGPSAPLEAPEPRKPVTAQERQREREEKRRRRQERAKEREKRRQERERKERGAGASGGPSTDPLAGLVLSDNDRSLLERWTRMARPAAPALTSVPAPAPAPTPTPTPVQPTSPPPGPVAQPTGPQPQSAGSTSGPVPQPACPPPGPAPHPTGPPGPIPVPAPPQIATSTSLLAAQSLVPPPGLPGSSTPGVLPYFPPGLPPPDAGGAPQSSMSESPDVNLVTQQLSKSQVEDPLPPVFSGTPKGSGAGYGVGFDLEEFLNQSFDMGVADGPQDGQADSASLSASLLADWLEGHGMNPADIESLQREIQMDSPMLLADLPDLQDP
Sequence of 6-phosphogluconate dehydrogenase, decarboxylating (Homo sapiens) (P52209 whole entry, looked up): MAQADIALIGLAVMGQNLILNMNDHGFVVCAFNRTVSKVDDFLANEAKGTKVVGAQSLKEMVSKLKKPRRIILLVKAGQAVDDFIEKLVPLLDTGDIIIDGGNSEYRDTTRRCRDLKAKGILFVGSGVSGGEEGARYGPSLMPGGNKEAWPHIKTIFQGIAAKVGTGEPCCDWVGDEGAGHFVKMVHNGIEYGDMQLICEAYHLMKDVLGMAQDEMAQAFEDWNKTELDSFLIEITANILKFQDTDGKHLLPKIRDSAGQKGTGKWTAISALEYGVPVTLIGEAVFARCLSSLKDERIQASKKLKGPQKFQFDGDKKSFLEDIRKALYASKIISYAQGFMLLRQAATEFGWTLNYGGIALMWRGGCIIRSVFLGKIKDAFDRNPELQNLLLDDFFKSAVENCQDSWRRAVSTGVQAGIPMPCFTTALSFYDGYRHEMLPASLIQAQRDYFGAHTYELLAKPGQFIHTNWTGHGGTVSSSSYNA
Sequence of Calcium-activated potassium channel subunit alpha-1 (Homo sapiens) + Leucine-rich repeat-containing protein 26 (Homo sapiens) (Q2I0M4 whole entry, looked up, one chain of several): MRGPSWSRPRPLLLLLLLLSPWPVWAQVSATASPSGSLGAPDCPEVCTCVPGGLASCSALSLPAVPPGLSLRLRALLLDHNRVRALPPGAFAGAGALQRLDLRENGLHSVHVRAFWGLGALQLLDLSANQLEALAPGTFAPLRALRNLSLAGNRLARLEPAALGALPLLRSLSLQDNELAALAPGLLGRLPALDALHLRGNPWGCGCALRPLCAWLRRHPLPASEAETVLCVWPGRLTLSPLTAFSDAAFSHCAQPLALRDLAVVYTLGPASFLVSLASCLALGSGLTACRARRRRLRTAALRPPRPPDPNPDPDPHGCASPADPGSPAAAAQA

S=c1nc[nH]c2nc[nH]c12
0.0168 (inactive) and 3.92 (active): z-score [12, 19]
0.6%: nuclear beta-catenin stimulation ([1]; stimulation, at 2 µM)
0.195 and 0.755: z-score [12, 20]
inactive: nuclear beta-catenin stimulation ([1]; at 10 µM) -0.9% | insulin secretion stimulation [2] 0.6% | GLP1 secretion stimulation [5] -0.7% | inhibition [9] -3.59% | mean signal [10] 247 | red/green cell ratio (normalised) [11] 0.76 | viability ([13]; at 0.000305 µM, OCI-C5x cells, with rucaparib 10 µM, 100% = cells with rucaparib alone) 120% | viability ([13]; at 0.000305 µM, OCI-C5x cells, without rucaparib) 111% | viability ([13]; at 0.00122 µM, OCI-C5x cells, with rucaparib 10 µM, 100% = cells with rucaparib alone) 110% | viability ([13]; at 0.00122 µM, OCI-C5x cells, without rucaparib) 105% | viability ([13]; at 0.00488 µM, OCI-C5x cells, with rucaparib 10 µM, 100% = cells with rucaparib alone) 111% | viability ([13]; at 0.00488 µM, OCI-C5x cells, without rucaparib) 100% | viability ([13]; at 0.0195 µM, OCI-C5x cells, with rucaparib 10 µM, 100% = cells with rucaparib alone) 104% | viability ([13]; at 0.0195 µM, OCI-C5x cells, without rucaparib) 109% | viability ([13]; at 0.0781 µM, OCI-C5x cells, with rucaparib 10 µM, 100% = cells with rucaparib alone) 123% | viability ([13]; at 0.313 µM, OCI-C5x cells, with rucaparib 10 µM, 100% = cells with rucaparib alone) 106% | viability ([13]; at 1.25 µM, OCI-C5x cells, with rucaparib 10 µM, 100% = cells with rucaparib alone) 105% | viability ([13]; at 5 µM, OCI-C5x cells, with rucaparib 10 µM, 100% = cells with rucaparib alone) 126% | viability ([13]; at 5 µM, OCI-C5x cells, without rucaparib) 107% | remaining NAD [14] 10 nM | log fold change Tl+ flux (F380Y) -0.0324 | log fold change Tl+ flux (F380Y/beta1) -0.00111 | log fold change Tl+ flux (F380Y/beta2Delta) -0.00985 | log fold change Tl+ flux (F380Y/beta4) -0.00864 | log fold change Tl+ flux [16] -0.0406
1.42: normalised cell number [11, 17]
active: viability decrease [3] 77.7% | tube area decrease [4] 95.3% | inhibition of viability [6] 83.2% | viability decrease (inhibition) [7] 107% | viability decrease (inhibition) [8] 79.1% | viability ([13]; at 0.000305 µM, OCI-P5x cells, with rucaparib 20 µM, 100% = cells with rucaparib alone) 94.6% | viability ([13]; at 0.000305 µM, OCI-P5x cells, without rucaparib) 92.1% | viability ([13]; at 0.00122 µM, OCI-P5x cells, with rucaparib 20 µM, 100% = cells with rucaparib alone) 98.4% | viability ([13]; at 0.00122 µM, OCI-P5x cells, without rucaparib) 94.6% | viability ([13]; at 0.00488 µM, OCI-P5x cells, with rucaparib 20 µM, 100% = cells with rucaparib alone) 99.6% | viability ([13]; at 0.00488 µM, OCI-P5x cells, without rucaparib) 90.4% | viability ([13]; at 0.0195 µM, OCI-P5x cells, with rucaparib 20 µM, 100% = cells with rucaparib alone) 94.9% | viability ([13]; at 0.0195 µM, OCI-P5x cells, without rucaparib) 84.4% | viability ([13]; at 0.0781 µM, OCI-C5x cells, without rucaparib) 95.4% | viability ([13]; at 0.0781 µM, OCI-P5x cells, with rucaparib 20 µM, 100% = cells with rucaparib alone) 90.4% | viability ([13]; at 0.0781 µM, OCI-P5x cells, without rucaparib) 87.6% | viability ([13]; at 0.313 µM, OCI-C5x cells, without rucaparib) 91.6% | viability ([13]; at 0.313 µM, OCI-P5x cells, with rucaparib 20 µM, 100% = cells with rucaparib alone) 89.7% | viability ([13]; at 0.313 µM, OCI-P5x cells, without rucaparib) 86.1% | viability ([13]; at 1.25 µM, OCI-C5x cells, without rucaparib) 93.1% | viability ([13]; at 1.25 µM, OCI-P5x cells, with rucaparib 20 µM, 100% = cells with rucaparib alone) 87.9% | viability ([13]; at 1.25 µM, OCI-P5x cells, without rucaparib) 80.6% | viability ([13]; at 5 µM, OCI-P5x cells, with rucaparib 20 µM, 100% = cells with rucaparib alone) 79% | viability ([13]; at 5 µM, OCI-P5x cells, without rucaparib) 79.9% | luciferase signal [15] 2730 AU
1.07: normalised cell number [11, 18]

CCc1cc(C(N)=S)ccn1
0.5%: nuclear beta-catenin stimulation ([1]; stimulation, at 2 µM)
0.0377 and 0.257: z-score [12, 20]
inactive: nuclear beta-catenin stimulation ([1]; at 10 µM) 0.1% | insulin secretion stimulation [2] 1% | viability decrease [3] -19.3% | tube area decrease [4] 2.7% | GLP1 secretion stimulation [5] -4% | inhibition of viability [6] -7.9% | viability decrease (inhibition) [7] 6.3% | viability decrease (inhibition) [8] -11% | inhibition [9] 11% | mean signal [10] 267 | red/green cell ratio (normalised) [11] 0.96 | z-score [12, 19] 0.0369 and 0.0584 | remaining NAD [14] 10 nM | luciferase signal [15] 40 AU | log fold change Tl+ flux (F380Y) 0.0115 | log fold change Tl+ flux (F380Y/beta1) 0.0016 | log fold change Tl+ flux (F380Y/beta2Delta) -0.0262 | log fold change Tl+ flux (F380Y/beta4) 0.0197 | log fold change Tl+ flux [16] 0.00124
1.01: normalised cell number [11, 17]
0.97: normalised cell number [11, 18]
